Test results as given in ChEMBL document CHEMBL1961873, “Compounds: GSK PKIS; Assays: Nanosyn kinase panel” (2012).

Assays:
[1] = biological target: Fibroblast growth factor receptor 4 (Homo sapiens) (UniProt P22455); conditions: at 1 µM;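 also: reported figure is the averaged percent inhibition of FGFR4, from the GSK PKIS kinase screening panel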
[2] = biological target: Tyrosine-protein kinase Fgr (Homo sapiens) (UniProt P09769); conditions: at 0.1 µM
[3] = biological target: Tyrosine-protein kinase Fgr (Homo sapiens) (UniProt P09769); conditions: at 1 µM
[4] = biological target: Vascular endothelial growth factor receptor 1 (Homo sapiens) (UniProt P17948); conditions: at 0.1 µM
Sequence of Vascular endothelial growth factor receptor 1 (Homo sapiens) (P17948 whole entry): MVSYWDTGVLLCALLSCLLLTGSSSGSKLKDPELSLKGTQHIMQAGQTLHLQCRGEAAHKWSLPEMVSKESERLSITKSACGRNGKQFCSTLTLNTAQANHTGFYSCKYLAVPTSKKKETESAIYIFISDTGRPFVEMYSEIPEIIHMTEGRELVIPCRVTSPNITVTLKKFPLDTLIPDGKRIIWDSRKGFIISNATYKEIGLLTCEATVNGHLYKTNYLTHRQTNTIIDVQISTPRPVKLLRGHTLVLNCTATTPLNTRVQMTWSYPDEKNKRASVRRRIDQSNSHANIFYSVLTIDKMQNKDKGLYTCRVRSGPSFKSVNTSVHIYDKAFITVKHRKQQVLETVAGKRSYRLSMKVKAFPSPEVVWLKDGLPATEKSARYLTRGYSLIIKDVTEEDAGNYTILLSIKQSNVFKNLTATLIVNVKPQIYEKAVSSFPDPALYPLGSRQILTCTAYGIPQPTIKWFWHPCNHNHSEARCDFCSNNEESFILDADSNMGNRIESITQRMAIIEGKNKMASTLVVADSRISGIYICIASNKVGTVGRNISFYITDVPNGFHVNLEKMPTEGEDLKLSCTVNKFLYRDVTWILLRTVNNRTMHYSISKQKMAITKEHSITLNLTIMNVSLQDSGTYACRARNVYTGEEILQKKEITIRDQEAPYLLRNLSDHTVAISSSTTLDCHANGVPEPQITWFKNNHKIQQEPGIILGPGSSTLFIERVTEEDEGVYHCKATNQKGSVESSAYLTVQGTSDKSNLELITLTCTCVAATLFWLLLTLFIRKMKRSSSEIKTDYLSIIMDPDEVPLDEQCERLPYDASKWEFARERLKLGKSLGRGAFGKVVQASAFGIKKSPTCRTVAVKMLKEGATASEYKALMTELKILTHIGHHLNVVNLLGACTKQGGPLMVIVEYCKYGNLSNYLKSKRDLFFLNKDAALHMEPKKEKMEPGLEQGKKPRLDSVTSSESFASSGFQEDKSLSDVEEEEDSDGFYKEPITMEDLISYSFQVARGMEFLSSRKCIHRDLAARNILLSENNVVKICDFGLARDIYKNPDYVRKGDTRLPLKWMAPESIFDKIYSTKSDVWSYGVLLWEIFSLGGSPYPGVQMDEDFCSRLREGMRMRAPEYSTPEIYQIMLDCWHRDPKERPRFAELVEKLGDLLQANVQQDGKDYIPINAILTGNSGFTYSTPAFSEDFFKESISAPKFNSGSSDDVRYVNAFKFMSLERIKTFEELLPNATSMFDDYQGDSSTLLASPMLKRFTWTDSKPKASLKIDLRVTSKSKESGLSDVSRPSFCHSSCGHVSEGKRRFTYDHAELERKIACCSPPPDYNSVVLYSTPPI

[5] = biological target: Vascular endothelial growth factor receptor 1 (Homo sapiens) (UniProt P17948); conditions: at 1 µM
[6] = biological target: Receptor-type tyrosine-protein kinase FLT3 (Homo sapiens) (UniProt P36888); conditions: at 0.1 µM
[7] = biological target: Receptor-type tyrosine-protein kinase FLT3 (Homo sapiens) (UniProt P36888); conditions: at 1 µM
[8] = tested on: T1, Receptor-type tyrosine-protein kinase FLT3 (Homo sapiens), P36888 [D835Y]; conditions: at 0.1 µM
T1 sequence (whole entry): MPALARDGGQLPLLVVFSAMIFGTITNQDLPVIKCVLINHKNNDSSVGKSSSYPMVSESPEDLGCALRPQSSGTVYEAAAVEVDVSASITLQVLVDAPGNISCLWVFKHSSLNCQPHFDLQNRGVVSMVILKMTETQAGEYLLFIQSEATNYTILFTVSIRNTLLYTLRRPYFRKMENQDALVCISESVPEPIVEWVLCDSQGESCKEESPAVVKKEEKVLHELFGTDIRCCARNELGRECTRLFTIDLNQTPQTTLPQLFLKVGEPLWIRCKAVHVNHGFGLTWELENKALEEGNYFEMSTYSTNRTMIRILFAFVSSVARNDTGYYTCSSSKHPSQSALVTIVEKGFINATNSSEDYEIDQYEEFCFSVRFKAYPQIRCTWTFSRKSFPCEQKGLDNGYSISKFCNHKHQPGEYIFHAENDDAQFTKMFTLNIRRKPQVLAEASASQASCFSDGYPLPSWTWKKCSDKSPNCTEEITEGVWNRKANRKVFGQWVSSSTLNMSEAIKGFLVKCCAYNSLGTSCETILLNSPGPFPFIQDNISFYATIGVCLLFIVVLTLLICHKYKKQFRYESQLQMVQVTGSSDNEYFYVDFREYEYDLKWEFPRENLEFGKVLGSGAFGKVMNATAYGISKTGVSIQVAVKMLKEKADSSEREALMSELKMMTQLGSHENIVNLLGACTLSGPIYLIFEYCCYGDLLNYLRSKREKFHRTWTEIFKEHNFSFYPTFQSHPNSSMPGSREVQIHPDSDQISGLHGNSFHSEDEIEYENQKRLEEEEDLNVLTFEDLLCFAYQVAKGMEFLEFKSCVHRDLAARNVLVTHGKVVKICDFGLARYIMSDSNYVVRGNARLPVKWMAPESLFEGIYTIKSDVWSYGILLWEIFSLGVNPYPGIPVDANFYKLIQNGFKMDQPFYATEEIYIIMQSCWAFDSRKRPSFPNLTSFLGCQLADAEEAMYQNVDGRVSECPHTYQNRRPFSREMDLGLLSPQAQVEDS

[9] = biological target: Non-receptor tyrosine-protein kinase TYK2 (Homo sapiens) (UniProt P29597); conditions: at 1 µM;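 also: values are mean percent inhibition of TYK2 kinase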
[10] = biological target: T2, Tyrosine-protein kinase receptor TYRO3 (Homo sapiens) (UniProt Q06418); conditions: at 0.1 µM
T2 sequence (whole entry): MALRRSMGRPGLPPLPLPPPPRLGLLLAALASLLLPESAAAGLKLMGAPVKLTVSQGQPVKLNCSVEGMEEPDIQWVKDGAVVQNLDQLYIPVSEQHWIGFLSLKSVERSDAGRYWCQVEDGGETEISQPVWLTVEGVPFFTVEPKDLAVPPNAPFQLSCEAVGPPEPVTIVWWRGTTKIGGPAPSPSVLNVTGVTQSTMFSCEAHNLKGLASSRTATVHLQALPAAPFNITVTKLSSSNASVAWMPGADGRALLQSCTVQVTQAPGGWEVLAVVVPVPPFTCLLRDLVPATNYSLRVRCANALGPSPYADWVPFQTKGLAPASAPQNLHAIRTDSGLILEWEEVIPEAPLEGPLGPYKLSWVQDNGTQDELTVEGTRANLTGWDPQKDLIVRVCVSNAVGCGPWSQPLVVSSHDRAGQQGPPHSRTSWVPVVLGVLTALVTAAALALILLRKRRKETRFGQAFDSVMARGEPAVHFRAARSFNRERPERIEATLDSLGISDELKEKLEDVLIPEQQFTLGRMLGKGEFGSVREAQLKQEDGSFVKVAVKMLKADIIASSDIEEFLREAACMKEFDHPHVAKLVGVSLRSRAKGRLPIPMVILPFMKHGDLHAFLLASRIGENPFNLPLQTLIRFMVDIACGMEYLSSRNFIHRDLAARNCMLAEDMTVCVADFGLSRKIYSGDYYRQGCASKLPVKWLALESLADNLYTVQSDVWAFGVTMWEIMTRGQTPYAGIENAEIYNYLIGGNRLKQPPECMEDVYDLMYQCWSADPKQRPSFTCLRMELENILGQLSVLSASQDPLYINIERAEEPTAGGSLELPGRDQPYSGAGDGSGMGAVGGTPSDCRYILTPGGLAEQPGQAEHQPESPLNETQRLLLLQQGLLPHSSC

[11] = biological target: T2, Tyrosine-protein kinase receptor TYRO3 (Homo sapiens); conditions: at 1 µM
[12] = biological target: Tyrosine-protein kinase Yes (Homo sapiens) (UniProt P07947); conditions: at 0.1 µM
Sequence of Tyrosine-protein kinase Yes (Homo sapiens) (P07947 2-543 limits assumed): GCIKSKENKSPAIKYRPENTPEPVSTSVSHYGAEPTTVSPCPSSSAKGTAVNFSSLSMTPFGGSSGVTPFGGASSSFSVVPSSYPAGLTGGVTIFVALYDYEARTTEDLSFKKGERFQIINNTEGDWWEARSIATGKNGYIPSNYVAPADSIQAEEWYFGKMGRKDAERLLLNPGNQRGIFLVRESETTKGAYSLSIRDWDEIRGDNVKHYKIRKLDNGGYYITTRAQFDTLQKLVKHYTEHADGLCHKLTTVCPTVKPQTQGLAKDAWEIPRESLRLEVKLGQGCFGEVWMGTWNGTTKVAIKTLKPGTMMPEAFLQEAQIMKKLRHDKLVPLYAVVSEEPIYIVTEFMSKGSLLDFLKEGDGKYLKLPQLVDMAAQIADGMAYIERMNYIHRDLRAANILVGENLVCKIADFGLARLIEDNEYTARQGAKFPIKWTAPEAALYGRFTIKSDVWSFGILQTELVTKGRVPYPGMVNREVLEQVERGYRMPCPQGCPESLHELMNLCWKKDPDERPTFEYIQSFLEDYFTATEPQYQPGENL

[13] = biological target: Tyrosine-protein kinase Yes (Homo sapiens) (UniProt P07947); conditions: at 1 µM
[14] = biological target: T3, Tyrosine-protein kinase ZAP-70 (Homo sapiens) (UniProt P43403); conditions: at 0.1 µM
T3 sequence (whole entry): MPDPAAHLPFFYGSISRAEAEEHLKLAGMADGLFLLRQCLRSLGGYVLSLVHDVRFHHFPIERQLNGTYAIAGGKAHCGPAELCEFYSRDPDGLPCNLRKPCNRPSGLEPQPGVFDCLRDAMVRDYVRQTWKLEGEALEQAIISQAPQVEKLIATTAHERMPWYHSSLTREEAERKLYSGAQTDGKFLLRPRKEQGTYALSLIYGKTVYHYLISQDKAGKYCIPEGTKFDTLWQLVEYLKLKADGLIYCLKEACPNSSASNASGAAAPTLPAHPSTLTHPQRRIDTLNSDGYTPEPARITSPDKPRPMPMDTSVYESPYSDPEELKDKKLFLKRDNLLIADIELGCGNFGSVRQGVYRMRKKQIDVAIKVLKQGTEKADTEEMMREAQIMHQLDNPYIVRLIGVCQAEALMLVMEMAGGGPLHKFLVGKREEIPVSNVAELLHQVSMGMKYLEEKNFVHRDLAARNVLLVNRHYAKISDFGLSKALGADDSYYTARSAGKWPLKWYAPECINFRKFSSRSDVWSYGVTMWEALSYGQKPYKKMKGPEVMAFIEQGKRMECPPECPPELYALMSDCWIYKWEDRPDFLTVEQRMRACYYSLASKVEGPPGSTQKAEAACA

[15] = biological target: T3, Tyrosine-protein kinase ZAP-70 (Homo sapiens); conditions: at 1 µM
[16] = biological target: Serine/threonine-protein kinase B-raf (Homo sapiens) (UniProt P15056); conditions: at 0.1 µM
Sequence of Serine/threonine-protein kinase B-raf (Homo sapiens) (P15056 whole entry): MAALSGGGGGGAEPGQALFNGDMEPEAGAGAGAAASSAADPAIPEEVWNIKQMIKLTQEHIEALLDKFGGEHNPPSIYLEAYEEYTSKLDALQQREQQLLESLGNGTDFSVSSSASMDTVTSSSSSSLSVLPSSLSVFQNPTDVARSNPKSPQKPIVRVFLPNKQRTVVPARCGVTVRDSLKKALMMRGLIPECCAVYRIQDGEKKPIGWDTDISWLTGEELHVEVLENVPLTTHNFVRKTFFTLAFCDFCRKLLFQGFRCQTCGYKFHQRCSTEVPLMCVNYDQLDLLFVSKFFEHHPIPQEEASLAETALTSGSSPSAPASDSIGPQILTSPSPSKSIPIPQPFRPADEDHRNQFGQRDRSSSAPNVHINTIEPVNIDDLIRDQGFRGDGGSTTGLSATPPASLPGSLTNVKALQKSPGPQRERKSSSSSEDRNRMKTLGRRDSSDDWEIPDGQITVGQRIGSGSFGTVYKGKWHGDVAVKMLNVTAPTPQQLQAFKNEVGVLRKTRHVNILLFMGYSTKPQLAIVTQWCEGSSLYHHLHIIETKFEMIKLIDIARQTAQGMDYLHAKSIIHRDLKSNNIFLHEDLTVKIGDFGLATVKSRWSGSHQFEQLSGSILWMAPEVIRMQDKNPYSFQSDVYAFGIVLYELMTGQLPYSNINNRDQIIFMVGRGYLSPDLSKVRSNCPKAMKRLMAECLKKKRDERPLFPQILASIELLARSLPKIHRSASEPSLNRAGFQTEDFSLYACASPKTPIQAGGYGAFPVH

[17] = biological target: Serine/threonine-protein kinase B-raf (Homo sapiens) (UniProt P15056); conditions: at 1 µM
[18] = tested on: Serine/threonine-protein kinase B-raf (Homo sapiens), P15056 [V600E]; conditions: at 0.1 µM
Sequence of Serine/threonine-protein kinase B-raf (Homo sapiens), P15056 [V600E] (P15056 whole entry V600E): as the sequence (P15056 whole entry) above, with V600E counted along it

[19] = tested on: Serine/threonine-protein kinase B-raf (Homo sapiens), P15056 [V600E]; conditions: at 1 µM
[20] = biological target: RAF proto-oncogene serine/threonine-protein kinase (Homo sapiens) (UniProt P04049); conditions: at 0.1 µM;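 also: values are mean CRAF kinase inhibition from profiling of the GSK Published Kinase Inhibitor Set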
Sequence of RAF proto-oncogene serine/threonine-protein kinase (Homo sapiens) (P04049 whole entry): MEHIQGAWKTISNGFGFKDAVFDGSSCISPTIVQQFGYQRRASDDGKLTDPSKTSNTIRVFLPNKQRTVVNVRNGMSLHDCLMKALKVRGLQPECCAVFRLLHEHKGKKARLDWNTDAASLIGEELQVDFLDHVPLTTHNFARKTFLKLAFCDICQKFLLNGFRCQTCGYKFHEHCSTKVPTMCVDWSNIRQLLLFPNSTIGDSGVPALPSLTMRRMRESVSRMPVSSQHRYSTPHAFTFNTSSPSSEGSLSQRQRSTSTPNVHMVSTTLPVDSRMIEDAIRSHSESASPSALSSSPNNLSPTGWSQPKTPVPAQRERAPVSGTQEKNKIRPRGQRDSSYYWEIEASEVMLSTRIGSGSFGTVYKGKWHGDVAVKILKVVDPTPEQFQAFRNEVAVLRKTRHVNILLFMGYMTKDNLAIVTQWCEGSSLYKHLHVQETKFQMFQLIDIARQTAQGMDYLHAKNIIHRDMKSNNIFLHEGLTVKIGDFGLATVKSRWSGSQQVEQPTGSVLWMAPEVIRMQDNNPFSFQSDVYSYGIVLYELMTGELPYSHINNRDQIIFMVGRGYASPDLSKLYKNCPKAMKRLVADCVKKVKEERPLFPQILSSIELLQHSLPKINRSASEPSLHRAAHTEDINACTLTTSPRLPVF

Sequence of Fibroblast growth factor receptor 4 (Homo sapiens) (P22455 22-802 limits assumed): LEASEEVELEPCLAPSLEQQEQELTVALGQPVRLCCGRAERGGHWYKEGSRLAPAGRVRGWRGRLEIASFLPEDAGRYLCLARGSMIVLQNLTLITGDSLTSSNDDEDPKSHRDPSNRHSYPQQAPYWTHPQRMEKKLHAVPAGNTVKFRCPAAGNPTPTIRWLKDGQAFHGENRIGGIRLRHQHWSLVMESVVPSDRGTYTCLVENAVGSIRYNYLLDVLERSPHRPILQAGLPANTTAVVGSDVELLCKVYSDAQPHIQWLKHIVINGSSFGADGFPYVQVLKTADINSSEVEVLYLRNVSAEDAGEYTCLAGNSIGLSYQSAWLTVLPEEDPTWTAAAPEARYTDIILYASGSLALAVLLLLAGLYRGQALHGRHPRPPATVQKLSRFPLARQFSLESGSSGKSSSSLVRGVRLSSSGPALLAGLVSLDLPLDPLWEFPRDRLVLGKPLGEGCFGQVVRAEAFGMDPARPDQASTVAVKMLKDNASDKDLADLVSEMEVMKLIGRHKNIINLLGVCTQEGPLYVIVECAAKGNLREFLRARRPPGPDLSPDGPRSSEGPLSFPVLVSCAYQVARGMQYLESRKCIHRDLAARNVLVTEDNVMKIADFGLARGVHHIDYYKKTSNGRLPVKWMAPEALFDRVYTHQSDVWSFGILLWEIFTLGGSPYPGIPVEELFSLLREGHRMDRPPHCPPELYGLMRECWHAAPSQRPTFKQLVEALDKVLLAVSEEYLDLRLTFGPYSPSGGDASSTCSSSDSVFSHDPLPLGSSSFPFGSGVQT
Sequence of Tyrosine-protein kinase Fgr (Homo sapiens) (P09769 2-529 limits assumed): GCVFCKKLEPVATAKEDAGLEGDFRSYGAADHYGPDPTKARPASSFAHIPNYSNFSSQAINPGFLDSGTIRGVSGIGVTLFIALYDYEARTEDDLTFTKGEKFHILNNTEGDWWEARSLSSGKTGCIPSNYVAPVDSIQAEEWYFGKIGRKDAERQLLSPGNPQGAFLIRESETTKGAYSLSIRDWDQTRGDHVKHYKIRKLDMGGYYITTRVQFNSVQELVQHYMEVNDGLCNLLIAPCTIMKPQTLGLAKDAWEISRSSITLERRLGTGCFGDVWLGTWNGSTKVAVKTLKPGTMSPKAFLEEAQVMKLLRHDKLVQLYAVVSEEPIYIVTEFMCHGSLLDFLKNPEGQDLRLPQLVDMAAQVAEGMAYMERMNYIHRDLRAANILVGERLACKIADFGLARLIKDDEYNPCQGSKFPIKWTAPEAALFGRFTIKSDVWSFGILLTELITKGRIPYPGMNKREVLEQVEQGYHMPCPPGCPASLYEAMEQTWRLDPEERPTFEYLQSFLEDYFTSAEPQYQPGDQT

SMILES | inhibition [1] [%] | inhibition [2] [%] | inhibition [3] [%] | inhibition [4] [%] | inhibition [5] [%] | inhibition [6] [%] | inhibition [7] [%] | inhibition [8] [%] | inhibition [9] [%] | inhibition [10] [%] | inhibition [11] [%] | inhibition [12] [%] | inhibition [13] [%] | inhibition [14] [%] | inhibition [15] [%] | inhibition [16] [%] | inhibition [17] [%] | inhibition [18] [%] | inhibition [19] [%] | inhibition [20] [%]
CCc1nn2ncccc2c1-c1ccnc(NC2CC2)n1 | 1.27 | 3.49 | 3.74 | 0.02 | 2.1 | 3.16 | 3.41 | -7.04 | 2.1 | -0.14 | 3.06 | 1.2 | 6.6 | 1.02 | -2.31 | 2.93 | 4.97 | 3.84 | 3.79 | 0.39
N#Cc1c(NC(=O)c2ccc(F)cc2)sc2c1CCCC2 | 1.31 | 2.11 | 1.83 | 0.3 | 1.63 | -2.18 | 0.66 | -4.75 | -1.49 | 0.28 | 2.87 | 0.59 | 4.07 | 1.26 | 2.47 | 1.72 | 3.03 | 1.04 | 2.86 | -3.13
Fc1ccc(-c2cc(-c3c[nH]nc3-c3ccccn3)ccn2)cc1 | -0.52 | 5.85 | 3.11 | 1.1 | 1.96 | 2.44 | 2.5 | -6.21 | -4.52 | 3.67 | 5.06 | 5.64 | 9.04 | 2.71 | 2.35 | 6.7 | 8.05 | 9.04 | 6.61 | 0.68
CNC(=O)c1cc(-c2ccc(F)cc2)cc(-c2ccc(S(=O)(=O)N3CCCC3)cc2)c1N | 0.22 | 0.33 | 2.93 | 2.17 | -0.47 | 3.03 | 1.85 | -1.38 | -1.28 | 1.59 | 1.73 | 2.18 | 3.44 | -0.4 | -0.59 | 3.72 | 3.4 | 3.04 | 3.6 | 0.46
COc1cc2c(cc1Nc1nc(Nc3ccsc3C(N)=O)c3cc[nH]c3n1)N(C(=O)CN(C)C)CCC2(C)C | 4.78 | 1.11 | 6.75 | 1.44 | 1.83 | 4.2 | 13 | 0.35 | -1.34 | 3.88 | 18.6 | 2.57 | 0.61 | 2.36 | 14.9 | 6.5 | 14.9 | 7.15 | 14 | 1.55
CNC(=O)c1cncc(/C=C/c2ccccc2Cl)c1 | 1.93 | 5.13 | 9.91 | 0.53 | 2.73 | 1.25 | -0.38 | 3.03 | 2.16 | 0.43 | 2.53 | 3.64 | 7.95 | 1.79 | 1.12 | -0.63 | 0.08 | -0.33 | 0.71 | 0.74
